Reference: the supplement of paper PMC10037445
Over roughly 2,900 compounds, “NF-kB SEAP reporter activity, fold change vs agonist alone” has its median near 0.99; the highest 2% begin near 2.6. The sample holds the highest values, similar compounds and a random draw of the others, so the mix is not that of the screen.

What was measured:
RAW-Dual [1] = experiment: NF-kB SEAP reporter activity, fold change vs agonist alone; cytotoxicity flag (confluency mask): not cytotoxic; higher = enhanced NF-kB activity
Outline: (§1)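 After 50 nL of library stock was delivered by pin tool to RAW-Dual macrophages (50,000 cells/well, DMEM, 384-well plates), a PRR agonist was added 1 h later and the plates were kept at 37 °C, 5% CO2. Twenty hours later, IRF was read from supernatant by QuantiLuc luminescence and NF-κB by QuantiBlue absorbance at 620 nm. Reporter activity is stated as fold change over agonist-alone wells. Wells with IncuCyte confluency under 70% of agonist controls in both mask sets were counted as cytotoxic.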

RAW-Dual [2] = experiment: NF-kB SEAP reporter activity, fold change vs agonist alone; higher = enhanced NF-kB activity; conditions: library stock concentration (final ~1000-fold dilution): 10 mM
Outline: as §1

RAW-Dual [3] = experiment: NF-kB SEAP reporter activity, fold change vs agonist alone; cytotoxicity flag (confluency mask): cytotoxic (confluency <70% of control); higher = enhanced NF-kB activity
Outline: as §1

[4] = agonist: ODN 1826 (TLR9) 0.5 ug/mL
[5] = agonist: Pam2CSK4 (TLR2/6) 0.1 ug/mL
[6] = agonist: Pam3CSK4 (TLR2/1) 0.1 ug/mL
[7] = cytotoxicity flag (confluency mask): not cytotoxic, agonist: Imiquimod (TLR7) […]
[8] = cytotoxicity flag (confluency mask): not cytotoxic, agonist: MPLA (TLR4) […]
[9] = cytotoxicity flag (confluency mask): cytotoxic (confluency <70% of control), agonist: Imiquimod (TLR7) […]
[10] = cytotoxicity flag (confluency mask): cytotoxic (confluency <70% of control), agonist: MPLA (TLR4) […]

For Br.NC(=O)C(c1ccccc1)(c1ccccc1)C1CCN(CCc2ccc3c(c2)CCO3)C1 (stereo not given) (library stock concentration (final ~1000-fold dilution): 10 mM), the “NF-kB SEAP reporter activity” value (RAW-Dual [1]; agonist: LPS (TLR4) 0.1 ug/mL) was 0.967, the “NF-kB SEAP reporter activity” value (RAW-Dual [1]; [4]) was 0.467 and the “NF-kB SEAP reporter activity” value (RAW-Dual [1]; [5]) was 0.82. The “NF-kB SEAP reporter activity” value (RAW-Dual [1]; [6]) was 0.919.

In the case of C=C1CCC2C(C)(CO)C(O)CC[C@@]2(C)[C@@H]1C/C=C1/C(=O)OCC1O (stereo not given in full) (library stock concentration (final ~1000-fold dilution): 10 mM), the “NF-kB SEAP reporter activity” value (RAW-Dual [1]; agonist: LPS (TLR4) 0.1 ug/mL) is reported as 0.32, the “NF-kB SEAP reporter activity” value (RAW-Dual [1]; [4]) is reported as 0.206 and the “NF-kB SEAP reporter activity” value (RAW-Dual [1]; [5]) is reported as 0.0769. The “NF-kB SEAP reporter activity” value (RAW-Dual [1]; [6]) was 0.161.

C=C1CCC2C(C)(CO)C(O)CC[C@@]2(C)[C@@H]1C/C=C1/C(=O)OCC1O (stereo not given in full) was tested, and the “NF-kB SEAP reporter activity” value (RAW-Dual [2]; [7]) was 0.287 and the “NF-kB SEAP reporter activity” value (RAW-Dual [2]; [8]) was 0.305.

In the case of COc1ccc2c(OC3CC4C(=O)NC5(C(=O)NS(=O)(=O)C6CC6)CC5/C=C\CCCCN(C)C(=O)C4C3)cc(-c3nc(C(C)C)cs3)nc2c1C (stereo not given) (library stock concentration (final ~1000-fold dilution): 10 mM), the “NF-kB SEAP reporter activity” value (RAW-Dual [1]; agonist: LPS (TLR4) 0.1 ug/mL) is reported as 3.16, the “NF-kB SEAP reporter activity” value (RAW-Dual [1]; [4]) is reported as 0.926 and the “NF-kB SEAP reporter activity” value (RAW-Dual [1]; [5]) is reported as 0.842. The “NF-kB SEAP reporter activity” value (RAW-Dual [1]; [6]) was 0.952.

In the case of CC(C)(C)OC(=O)NC1CCCCC/C=C\C2CC2(C(=O)NS(=O)(=O)C2CC2)NC(=O)C2CC(OC(=O)N3Cc4cccc(F)c4C3)CN2C1=O (stereo not given) (library stock concentration (final ~1000-fold dilution): 10 mM), the “NF-kB SEAP reporter activity” value (RAW-Dual [1]; agonist: LPS (TLR4) 0.1 ug/mL) is reported as 1.01, the “NF-kB SEAP reporter activity” value (RAW-Dual [1]; [4]) is reported as 0.995 and the “NF-kB SEAP reporter activity” value (RAW-Dual [1]; [5]) is reported as 0.808. The “NF-kB SEAP reporter activity” value (RAW-Dual [1]; [6]) was 1.03.

Cc1cnc(C(=O)NC2CCCCC/C=C\C3CC3(C(=O)NS(=O)(=O)C3CC3)NC(=O)C3CC(Oc4nc5ccccc5c5ccccc45)CN3C2=O)cn1 (stereo not given) was tested, and the “NF-kB SEAP reporter activity” value (RAW-Dual [2]; [8]) was 0.899.

For COc1ccc2c(OC3CC4C(=O)NC5(C(=O)NS(=O)(=O)C6CC6)CC5/C=C\CCCCN(C)C(=O)C4C3)cc(-c3nc(C(C)C)cs3)nc2c1C (stereo not given), the “NF-kB SEAP reporter activity” value (RAW-Dual [2]; [8]) was 1.03.

For CC(C)(C)OC(=O)NC1CCCCC/C=C\C2CC2(C(=O)NS(=O)(=O)C2CC2)NC(=O)C2CC(OC(=O)N3Cc4cccc(F)c4C3)CN2C1=O (stereo not given), the “NF-kB SEAP reporter activity” value (RAW-Dual [2]; [7]) was 0.902 and the “NF-kB SEAP reporter activity” value (RAW-Dual [2]; [8]) was 1.01.

Cc1cnc(C(=O)NC2CCCCC/C=C\C3CC3(C(=O)NS(=O)(=O)C3CC3)NC(=O)C3CC(Oc4nc5ccccc5c5ccccc45)CN3C2=O)cn1 (stereo not given) (library stock concentration (final ~1000-fold dilution): 10 mM) was tested, and the “NF-kB SEAP reporter activity” value (RAW-Dual [1]; agonist: LPS (TLR4) 0.1 ug/mL) was 0.973, the “NF-kB SEAP reporter activity” value (RAW-Dual [1]; [4]) was 1.05 and the “NF-kB SEAP reporter activity” value (RAW-Dual [1]; [5]) was 0.744. For the same compound, the “NF-kB SEAP reporter activity” value (RAW-Dual [1]; [6]) was 0.617.

With Cl.NCc1c[nH]c(=S)n1C1CCc2c(F)cc(F)cc2C1 (stereo not given) the “NF-kB SEAP reporter activity” value (RAW-Dual [2]; [7]) was 1.12 and the “NF-kB SEAP reporter activity” value (RAW-Dual [2]; [8]) was 0.889.

In the case of Cl.NCc1c[nH]c(=S)n1C1CCc2c(F)cc(F)cc2C1 (stereo not given) (library stock concentration (final ~1000-fold dilution): 10 mM), the “NF-kB SEAP reporter activity” value (RAW-Dual [1]; agonist: LPS (TLR4) 0.1 ug/mL) is reported as 0.779, the “NF-kB SEAP reporter activity” value (RAW-Dual [1]; [4]) is reported as 0.895 and the “NF-kB SEAP reporter activity” value (RAW-Dual [1]; [5]) is reported as 0.82. The “NF-kB SEAP reporter activity” value (RAW-Dual [1]; [6]) was 0.904.

With COC(=O)c1sccc1S(=O)(=O)Nc1ccc(Nc2ccccc2)cc1OC (library stock concentration (final ~1000-fold dilution): 10 mM) the “NF-kB SEAP reporter activity” value (RAW-Dual [1]; agonist: LPS (TLR4) 0.1 ug/mL) was 1.72, the “NF-kB SEAP reporter activity” value (RAW-Dual [1]; [4]) was 0.911 and the “NF-kB SEAP reporter activity” value (RAW-Dual [1]; [5]) was 0.821. For the same compound, the “NF-kB SEAP reporter activity” value (RAW-Dual [1]; [6]) was 0.872.

In the case of COS(=O)(=O)[O-].COc1cccc2c1nc1ccccc1[n+]2C (library stock concentration (final ~1000-fold dilution): 10 mM), the “NF-kB SEAP reporter activity” value (RAW-Dual [3]; agonist: LPS (TLR4) 0.1 ug/mL) is reported as 0.473, the “NF-kB SEAP reporter activity” value (RAW-Dual [3]; [4]) is reported as 0.781 and the “NF-kB SEAP reporter activity” value (RAW-Dual [3]; [5]) is reported as 0.271. For the same compound, the “NF-kB SEAP reporter activity” value (RAW-Dual [3]; [6]) was 0.272.

For COC(=O)c1sccc1S(=O)(=O)Nc1ccc(Nc2ccccc2)cc1OC, the “NF-kB SEAP reporter activity” value (RAW-Dual [2]; [7]) was 1.07 and the “NF-kB SEAP reporter activity” value (RAW-Dual [2]; [8]) was 1.11.

COS(=O)(=O)[O-].COc1cccc2c1nc1ccccc1[n+]2C was tested, and the “NF-kB SEAP reporter activity” value (RAW-Dual [2]; [9]) was 0.838 and the “NF-kB SEAP reporter activity” value (RAW-Dual [2]; [10]) was 0.899.

COc1cc(NS(C)(=O)=O)ccc1Nc1c2ccccc2nc2ccccc12.Cl (library stock concentration (final ~1000-fold dilution): 10 mM) was tested, and the “NF-kB SEAP reporter activity” value (RAW-Dual [3]; agonist: LPS (TLR4) 0.1 ug/mL) was 2.6, the “NF-kB SEAP reporter activity” value (RAW-Dual [3]; [4]) was 0.68 and the “NF-kB SEAP reporter activity” value (RAW-Dual [3]; [5]) was 1.05. For the same compound, the “NF-kB SEAP reporter activity” value (RAW-Dual [3]; [6]) was 0.776.

COc1cc(NS(C)(=O)=O)ccc1Nc1c2ccccc2nc2ccccc12.Cl was tested, and the “NF-kB SEAP reporter activity” value (RAW-Dual [2]; [9]) was 2.58 and the “NF-kB SEAP reporter activity” value (RAW-Dual [2]; [10]) was 2.51.
